# Hits are enriched below; roughly 2.8% of the tested compounds scored in any of these assays.
# TGFb inhibitor = TGF-b pathway inhibition. HepG2 CAGA-GFP TGF-b/SMAD3 reporter, GFP fluorescence, 18 h; TGF-beta stimulated, 500 pg/mL final. 410,000 compounds, 1.2% hits. AID 588855. Potency, µM (titrated, usually from 46.1 µM), actives largely listed as inhibitors; also: nearly all actives have a fitted effect of over 65% in size
#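 HEPG2 CAGA-GFP cells (1000/well, DMEM with 1% FBS) were pre-incubated 2 h at 37 degrees C, given compound by pin tool, then stimulated with TGF-beta at 500 pg/mL final for 18 h before per-cell GFP fluorescence imaging.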
# HepG2 viability = counter-screen for TGF-b inhibitors: cytotoxicity in HepG2 cells; HepG2 CAGA-GFP viability, ATP luminescence, 18 h; 410,000 compounds, 0.76% hits; Potency, µM (titrated, usually from 46.1 µM), hits mostly cytotoxic; AID 588856
#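 CellTiter-Glo luminescence gave cytotoxicity after 18 hours at 37 degrees C. The cells were HepG2 CAGA-GFP in 1% FBS DMEM, stimulated with 500 pg/mL TGF-beta after compound addition. %Activity was normalised to no-cell wells (complete cell-killing) and DMSO (no toxicity), and curves were fitted and classified.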
# ATXN viability = cell viability loss in ATXN counter-screen. AID 651635. S2 cells (HEK-293 line with an ATXN2-luciferase reporter) viability, CellTiter-Fluor protease fluorescence, 24 h. Potency, µM (top dose mostly 56.7 µM), usual class: cytotoxic. 400,000 compounds, 0.49% hits; also: nearly all actives have a fitted effect of over 40% in size
# ATXN2 expr inh = reduces ATXN2 reporter expression in HEK-293 cells | HEK-293 ATXN2-luciferase reporter, luminescence, 24 h | Potency, µM (top dose mostly 57 µM), usual class: inhibitors | 360,000 compounds, 0.72% hits; also: nearly all actives have a fitted effect of over 55% in size
#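 ATXN2-luciferase reporter cells (luciferase flanked by upstream and downstream ATXN2 gene portions) were treated 24 h at 37 °C with compounds at up to 57 uM. SteadyGlo luminescence gave expression; GF-AFC fluorescence gave viability.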
# CtBP-E1A blk = inhibitors of CtBP/E1A interaction; 340,000 compounds, 0.49% hits; AlphaScreen GST-E1A/His-CtBP binding, 1536-well; stronger effect = lower value; activity change, % (test concentration not listed); in the data active = activity change below about -65%; inconclusive = mostly about -30% to -63%
#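 Steps: dispense buffer (Tris pH 8.0, NaCl 300 mM, TCEP 1 mM, BSA, Tween 20); add 5X protein mix (GST-E1A, His-CtBP, 125 nM each); pin 23 nL compound; 2 h at 37 °C, dark; add 5X beads (50 ug/mL); 1 h; read.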
# Six1-Eya2 inh = Six1/Eya2 interaction inhibition; Q15475+O00167; AlphaScreen GST-Six1/His-Eya2 binding, biochemical; stronger effect = lower value; activity change, % (concentration not given with the values); 360,000 compounds, 0.56% hits; in the data active = activity change below about -65%; inconclusive = mostly about -30% to -63%
#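 AlphaScreen with GST-Six1 and His-Eya2 (5X mix: 250 nM and 500 nM), glutathione donor and nickel acceptor beads; buffer 50 mM Tris pH 8.0, 300 mM NaCl, 1 mM TCEP; 1 h at 37 C in the dark.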
# Numbers stand for hits; 0 = inactive; ? = inconclusive; - = not tested or not shown. Unless noted, calls follow the shape of the dose curve; as a rule, active = well fitted curve in the direction sought with a large enough effect; inconclusive = small, poorly fitted or top-dose-only effect, or another doubt; inactive = no such curve, though single readings can be large; an effect the other way counts as inactive or inconclusive.
SMILES,TGFb inhibitor,HepG2 viability,ATXN viability,ATXN2 expr inh,CtBP-E1A blk,Six1-Eya2 inh
COc1ccccc1-c1cn[nH]c1-c1ccc(OCc2ccccc2)cc1O,?,0,0,0,0,0
COc1ccc(NC(=O)N2CCC(CN3CCCC3)CC2)c(OC)c1,0,0,-,-,-,-
O=C(Nc1ccc2ccccc2c1)c1ccc2[nH]c(=O)c(=O)[nH]c2c1,0,0,0,0,-84.5,?
COc1ccc2[nH]c3c(=O)n(/N=C/[C@H]4C(C)C=C(C)CC4C)c(=O)[nH]c3c2c1 (stereo partly drawn),5µM,7.1µM,13µM,?,0,0
Cc1ccc(OCCN2CCC2(C)C(=O)NCc2ccc(C(F)(F)F)cc2)cc1 (stereo not drawn),13µM,0,0,0,0,0
COc1ccc(CNCCC(c2ccc(OC(C)C)cc2)c2ccccc2OC)cc1OC (stereo not drawn),?,0,0,0,0,0
Cc1ccc(S(=O)(=O)c2ccc([N+](=O)[O-])o2)cc1,10µM,0,11µM,6.7µM,0,?
N#Cc1cc2nc(O)c(O)nc2cc1[N+](=O)[O-],0,0,0,0,?,?
CCN(CC)S(=O)(=O)c1ccc(NC(=O)Cn2ncc3c([nH]c4ccccc43)c2=O)cc1,0,0,?,0,-,-
CCN(CC)CCCNc1cc2n(c(=O)n1)CCc1cc(OC)c(OC)cc1-2,0,0,0,0,-69,-80
O=C(Nc1ccc(-c2nc3ccccc3o2)cc1)c1cc(-n2cnnc2)ccc1Cl,0,0,?,?,0,0
C=CCN=c1scc(-c2ccc3c(c2)NC(=O)CO3)n1/N=C(\C)c1ccccn1,11.2µM,0,0,?,0,0
O=C(Cn1cncn1)N/N=C/c1ccccc1O,0,0,0,0,-94.5,-85.4
Cn1ccc2c(N(Cc3ccccc3)Cc3ccccc3)cc3c(c21)C1CCC3O1 (stereo not drawn),10µM,0,0,0,0,?
CCc1nc2cc(C(=O)N(C)CC3CCCN(C)C3)cc(NC(=O)c3ccccc3OC)c2n1C (stereo not drawn),-,-,0,-,-,-
CCOc1ccc(NC(=O)c2oc3ccccc3c2NC(=O)c2cc3ccccc3o2)cc1,?,0,?,0,-,-
O=C(CCn1cnc2ccccc2c1=O)Nc1cccc(Cl)c1Cl,0,0,0.159µM,-,-,0
COc1cc(NCCCCCCN)c2ncccc2c1OC,0,0,?,16µM,-71,?
CCN(C(=O)c1cccs1)c1nc(-c2ccc(OC)cc2)cs1,0,0,0,0,0,0
C=C1C(=O)[C@@]23[C@H](O)C[C@@H]4C(C)(C)CC[C@H](O)[C@@]4(C)[C@@H]2CC[C@@H]1[C@H]3O,0.891µM,8.91µM,7.94µM,?,0,0
CCN(c1ccccc1)S(=O)(=O)c1ccc2[nH]cc(C(=O)NCc3ccc(C)cc3)c(=O)c2c1,0,0,0,0,-,-
COc1ccc(-c2cc3nc(C)cc(N4CCN(C(=O)c5ccoc5)CC4)n3n2)cc1,0,0,0,0,0,0
COc1cccc(-c2cccc(-c3nc(C(=O)Nc4ccc(-c5ccccc5)cc4)cc4c3[C@H](CCO)N(S(=O)C(C)(C)C)C4)c2)c1 (stereo partly drawn),?,0,0,?,0,0
Cc1[nH]c2ccccc2c1/C=N/NC(=S)NCc1ccccc1,12.6µM,0,?,-,-,0
Nc1[nH]c(N=NC(=O)c2ccccc2O)c2ccccc12,?,0,0,0,?,-78
SMILES,TGFb inhibitor,HepG2 viability,ATXN viability,ATXN2 expr inh,CtBP-E1A blk,Six1-Eya2 inh
Brc1cnc2nc(SCc3nc4ccccc4[nH]3)[nH]c2c1,0,0,0,23.8µM,0,0
COc1ccccc1C1CN(Cc2cccc(O)c2)Cc2ccccc2O1 (stereo not drawn),-,-,0,-,-,-
CCN(CC)Cc1ccc2cc(COC(=O)Nc3ccc(C(=O)NO)cc3)ccc2c1,-,-,-,0,-,-
CC(C)Cc1ccc(S(=O)(=O)N2CCN(Cc3noc(CCC(=O)N4CCCCC4)n3)CC2)cc1,11µM,0,-,-,-,-
Cc1nn(-c2ccccc2)c2c1N(CC(=O)NCc1ccc(N(C)C)cc1)C(=O)CS2,0,0,0,0,-,-
Cc1nn(-c2ccccc2)c(Cl)c1/C=N/NC(=O)c1cccnc1,0,0,0,0,0,0
COc1cc(-c2nc3n(n2)C(c2ccc(F)cc2)C(C(N)=O)=C(C)N3)cc(OC)c1OC (stereo not drawn),0,0,0,0,-,-
COc1ccc(C[C@H]2CN3C(=NC[C@H]3C)N2CCNC(=O)c2ccc(C)c(Br)c2)cc1,?,0,28µM,0,0,0
COc1cccc(NC(=O)c2c(C(=O)Nc3ccccc3)sc3nc(C)cc(=O)n23)c1,0,0,0,0,-,-
CC(C)c1cnc2c(c1SCC(=O)NCc1ccccc1Cl)c(=O)n(C)c(=O)n2C,0,0,-,-,-,-
CCOc1ccc(CNC(=O)c2ccc(-c3nc(CSc4ccc(C)cc4)c(C)o3)cc2)cc1,0,0,0,0,-,-
CC(=O)Nc1ccc(C2=NNC(=Nc3cccc(S(=O)(=O)N(C)C)c3)SC2)cc1,10µM,0,?,-,-,?
COc1ccc(C2=Nn3c(nnc3-c3ccccc3OC)SC2)cc1OC,0,0,0,0,?,0
O=C(N/N=C\c1cc(Cl)ccc1O)c1ccc(S(=O)(=O)N2CCCCC2)cc1,0,0,0,2.5µM,0,0
O=C(CCl)Nc1cccc(S(=O)(=O)N2CCCCCC2)c1,?,0,25µM,?,0,0
Cc1ccc(/C=C/C(=O)OCC(=O)N(C)c2c(N)n(Cc3ccccc3)c(=O)[nH]c2=O)o1,0,0,?,-,0,0
COc1ccc(C(=O)/C=C/C(=O)N(CC(=O)NC2CCCCC2)Cc2ccccc2OC)c(O)c1,?,0,-,21.2µM,0,0
COc1cc(/C=C/c2cccc[n+]2C)ccc1OCC(=O)Nc1ccccc1C,0,0,0,0,0,0
CCCCCCN1C[C@@H](n2cc(-c3ccc(F)cc3)nn2)[C@H](O)C[C@@H]1c1ccc(Cl)cc1,?,0,18µM,?,0,0
CCc1ccc(N2C(=O)CC(c3cc(OC)ccc3OC)C3=C2COC3=O)cc1 (stereo not drawn),0,0,0,0,-,-
COc1cc(NS(=O)(=O)c2c(C(=O)N3CCCCC3)c(C)n(C)c2C)cc(OC)c1OC,0,0,0,0,-,-
Cc1ccnc(Nc2nc(-c3ccc(O)cc3O)cs2)c1,11.2µM,11.2µM,?,0,0,0
CCC(C)(C)c1ccc(OCCCC[n+]2cccc(C)c2)c(C(C)(C)CC)c1,10µM,0,?,?,0,0
Cc1ccc(NCc2ccc(O)c3ncccc23)cc1C,?,0,0,0,-79.6,-69.5
CCN1CCN(Cc2ccc(NC(=O)c3ccc(C)c(NC(=O)c4ccno4)c3)cc2C(F)(F)F)CC1,0,0,0,0,0,0
COC(=O)c1ccc(NS(=O)(=O)c2ccc3c(c2)n(C)c(=O)c(=O)n3C)cc1,?,0,0,0,-,-
CCOCCCN1C(=O)c2[nH]nc(-c3ccccc3O)c2C1c1ccc(CC)cc1 (stereo not drawn),?,17.8µM,?,0,-,-
COc1cccc(-c2ccc(O)c(CNC(c3ccccc3)c3ccc(Cl)cc3)c2)n1 (stereo not drawn),-,-,0,-,-,-
O=[N+]([O-])c1ccc(/C=C2\C=C(C(O)c3ccc([N+](=O)[O-])cc3)c3ccccc32)cc1 (stereo not drawn),7.1µM,0,-,-,-,-
